Screens as filed in PubChem.
Kir21 block = blocks the mouse Kir2.1 inward-rectifier potassium channel. P35561. HEK293-Kir2.1, FluxOR thallium flux fluorescence; active compounds read low. B-score at 10 µM. 310,000 tested, 0.85% active;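 active means fluorescence ratio B-score at or below minus 3 SD of library scores, with starting-brightness B-score within 2 SD, cut at about -4.2 in these data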;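 further: channel flux triggered by added potassium and thallium sulfate stimulus; B-score of peak minus minimum fluorescence over baseline after thallium stimulus; more negative B-score means stronger Kir2.1 block with less thallium influx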
ANO1 block = mouse TMEM16A channel inhibition, primary screen; Q8BHY3; HEK293 TMEM16A/YFP iodide influx fluorescence, ionomycin; normalized B-score (activity score, 25-100; higher = stronger inhibition) at 10 µM; 310,000 tested, 1.2% active; AID 588511;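 active means ratio plate-corrected score three or more library SD toward inhibition, starting fluorescence score within five deviations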;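 further: score derived from kinetic fluorescence span divided by baseline fluorescence per well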
TMEM16A act = activators or potentiators of mouse TMEM16A chloride channel; Q8BHY3; HEK293 TMEM16A/YFP-H148Q/I152L, iodide quench fluorescence; active compounds read low; B-score at 10 µM; 340,000 tested, 0.3% active; AID 623877;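 active means fluorescence-ratio B-score plate-corrected deviation score at least 3 library SD below zero, with starting fluorescence score within 5 deviations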;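 further: channel opened by trigger with iodide after compound preincubation; score built on the fluorescence ratio of max minus min over baseline; more negative score means more quench and so TMEM16A activation or potentiation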
Rce1 inhib = blocks yeast Ras-converting enzyme; yeast membranes, quenched prenylated peptide cleavage fluorescence; 290,000 tested, 0.27% active; Q03530; calls only;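 active means fall in fluorescence gain of 50% or more versus controls, with final raw signal at or below 3038400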
CHT block = human CHT choline transport inhibition | Q9GZV3 | CHT-expressing cells, membrane potential dye, choline response; active compounds read low | B-score at 10 µM | 310,000 tested, 0.86% active | AID 488975;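 active means B-score over 3 SD under the library average, and starting fluorescence ratio not unusually high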;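 further: choline stimulus applied at its EC90 after an EC20 pre-addition; B-score computed on integrated fluorescence ratio after choline addition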
CHT PAM = allosteric activators of human choline transporter CHT. 310,000 tested, 0.49% active. CHT-expressing cells, membrane potential dye, choline EC20; active compounds read high; LV-AA mutant CHT in HEK293 cells. AID 488977. B-score at 10 µM;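 active means initial fluorescence not abnormally high and integrated response B-score, plate-corrected, over 3 SD above library mean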
TMEM16A reconf = re-confirmation of mouse TMEM16A chloride channel inhibitors | shares compounds with ANO1 block | HEK293 TMEM16A/YFP-H148Q, iodide quench fluorescence; ionomycin added to raise cell calcium | inhibition, % at 10 µM | 2,300 tested, 39% active;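 active means mean duplicate percent inhibition, scaled so buffer wells are 0 and the reference blocker 100, over three buffer SD above buffer mean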
TMEM16A Ca cntr = alters calcium mobilization in TMEM16A HEK293 cells, counter-screen | shares compounds with ANO1 block | TMEM16A/YFP HEK293, Fluo4 calcium mobilization | calcium response (% of ionomycin), % at 10 µM | 2,300 tested, 2% active | AID 652231;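 active means duplicate-averaged calcium signal over 20% of the ionomycin maximum, relative to buffer baseline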;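 further: each well's signal is peak minus trough fluorescence divided by its pre-addition baseline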
YFP-HEK293 quench = acts in parental YFP-HEK293 cells lacking TMEM16A, counter-screen; iodide YFP quench, ionomycin; YFP ratio F(max-min)/F0 at 10 µM; 2,300 tested, under 10 active; shares compounds with ANO1 block;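 active means yellow fluorescent protein signal ratio exceeding the buffer control mean by over 5 SD of those controls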;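 further: ratio is mean of duplicate wells from kinetic YFP trace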
ClC-1 inh = blocks the rat ClC-1 voltage-dependent chloride channel; shares compounds with ANO1 block; CHO ClC-1-YFP, iodide influx fluorescence quench; iodide control reads 0, buffer control 100; ratio percent, % at 10 µM; 2,300 tested, under 10 active; AID 652236;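 active means duplicate-mean ratio percent above the mean of iodide-only control wells, which defines zero, plus 5 of their SD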;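 further: higher percent means stronger block of ClC-1 iodide influx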
Target sequence (P35524 whole entry, looked up): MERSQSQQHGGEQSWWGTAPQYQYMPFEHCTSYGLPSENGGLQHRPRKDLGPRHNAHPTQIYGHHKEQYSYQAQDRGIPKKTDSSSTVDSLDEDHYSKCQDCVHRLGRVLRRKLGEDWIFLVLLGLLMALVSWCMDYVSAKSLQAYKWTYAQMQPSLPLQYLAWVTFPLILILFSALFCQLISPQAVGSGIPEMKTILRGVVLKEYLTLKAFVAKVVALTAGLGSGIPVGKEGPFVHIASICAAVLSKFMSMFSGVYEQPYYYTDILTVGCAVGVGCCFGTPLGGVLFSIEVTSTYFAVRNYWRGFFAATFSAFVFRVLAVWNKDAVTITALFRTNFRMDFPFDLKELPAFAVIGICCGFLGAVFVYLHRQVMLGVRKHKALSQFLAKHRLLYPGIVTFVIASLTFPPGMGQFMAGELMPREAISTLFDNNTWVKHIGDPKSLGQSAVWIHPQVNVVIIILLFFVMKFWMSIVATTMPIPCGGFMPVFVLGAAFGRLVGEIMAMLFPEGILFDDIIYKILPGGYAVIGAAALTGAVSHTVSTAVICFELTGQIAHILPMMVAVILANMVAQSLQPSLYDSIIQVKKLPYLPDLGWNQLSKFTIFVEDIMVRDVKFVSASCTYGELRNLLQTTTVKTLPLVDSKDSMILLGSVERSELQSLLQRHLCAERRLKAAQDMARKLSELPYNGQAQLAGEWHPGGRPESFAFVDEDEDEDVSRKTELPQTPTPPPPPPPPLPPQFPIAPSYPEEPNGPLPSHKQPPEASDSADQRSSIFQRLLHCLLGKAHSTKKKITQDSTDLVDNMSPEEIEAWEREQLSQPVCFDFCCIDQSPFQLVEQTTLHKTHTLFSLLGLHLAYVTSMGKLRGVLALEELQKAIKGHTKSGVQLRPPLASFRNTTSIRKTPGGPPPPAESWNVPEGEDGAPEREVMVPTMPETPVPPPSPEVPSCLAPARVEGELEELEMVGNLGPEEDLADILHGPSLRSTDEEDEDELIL
Numbers stand for hits; i = inactive; nt = no result shown. Hits are enriched below; roughly 3.2% of the tested compounds scored in any of these assays.

SMILES	Kir21 block	ANO1 block	TMEM16A act	Rce1 inhib	CHT block	CHT PAM	TMEM16A reconf	TMEM16A Ca cntr	YFP-HEK293 quench	ClC-1 inh
COc1ccccc1CNC(=O)c1nn(-c2ccc(C)cc2)c(=O)c2c1c1ccccc1n2C	i	i	i	i	i	i	i	i	i	i
Cc1cc(F)ccc1S(=O)(=O)Nc1ccccc1C(=O)Nc1ccccc1N1CCOCC1	i	25	i	i	i	i	i	i	i	i
Cc1ccc(S(=O)(=O)NC(C(=O)N2CCN(S(=O)(=O)c3cccc(F)c3)CC2)C(C)C)cc1 (configuration not stated)	nt	nt	i	nt	nt	nt	nt	nt	nt	nt
CCn1c2ccccc2c2cc(/C=N/NC(=O)c3ccncc3)ccc21	i	i	i	i	i	i	nt	nt	nt	nt
O=C1CCCN1c1ccc(C(=O)N(Cc2nnc(-c3ccc(Cl)cc3)o2)C2CC2)cc1	i	i	i	i	i	i	nt	nt	nt	nt
Brc1ccc(-c2noc3c2-c2nc(C4CCCCC4)sc2CC3)cc1	i	i	i	i	i	i	nt	nt	nt	nt
O=C(NC1CCCC1)c1ncn[nH]1	i	i	i	i	i	i	nt	nt	nt	nt
Cc1cc(C)cc(NC(=O)c2nnn(Cc3cc(C)ccc3C)c2N)c1	i	25	-4.6	i	i	i	42%	i	i	i
O=S(=O)(NCC(c1ccco1)N1CCc2ccccc2C1)c1ccc(F)cc1 (configuration not stated)	i	25	i	i	i	i	36%	i	i	i
c1ccc2c(c1)[nH]c1c(N3CCSCC3)ncnc12	nt	25	i	nt	i	i	27.5%	i	i	i
CC(=O)NCC(=O)N1CCCC(C(=O)c2ccc(Oc3ccccc3)cc2)C1 (configuration not stated)	i	i	i	i	i	i	nt	nt	nt	nt
Cc1cccc(OCC(=O)Nc2nc3ccc([N+](=O)[O-])cc3s2)c1	i	25	i	i	i	i	i	i	i	i
Cn1c(=O)c(C(=O)NCCc2ccc(Cl)cc2)c(O)c2ccccc21	i	i	i	i	i	i	nt	nt	nt	nt
CCC(C)[C@H]1CN=C(N)N1CCc1cccc(F)c1 (some centres not stated)	i	i	i	i	i	i	nt	nt	nt	nt
COC(=O)CCCCCN1C(=O)NC(c2ccccc2)C(C(=O)OCc2ccccc2)=C1C (configuration not stated)	i	25	i	i	i	i	16%	i	i	i
CC(C)CCN1C(=O)c2ccc(C(=O)Nc3ccc(O)cc3C(=O)O)cc2C1=O	i	i	i	i	i	i	nt	nt	nt	nt
CCOC(=O)c1csc(Nc2nc3ccc(F)cc3s2)n1	i	100	i	i	i	i	i	i	i	i
Cc1nnc2c3ccccc3c(-c3ccc(O)cc3)nn12	i	25	i	i	i	i	i	i	i	i
COc1cc(Nc2nc3ccccc3n3nnnc23)cc(OC)c1OC	i	i	i	i	i	i	i	i	i	i
COc1ccc2oc3cc(C)[n+]([O-])c(-c4ccc(Br)cc4)c3c2c1	i	25	i	i	i	i	21.5%	i	i	i
CC(=O)c1sc(NC(=O)C2(F)C(F)(F)C(F)(F)C(F)(F)C(F)(F)C2(F)F)nc1C	nt	100	i	i	i	i	43.0%	i	i	i
CN(C)c1ccccc1C(=O)N1CCCC(C(=O)c2ccc3ccccc3c2)C1 (configuration not stated)	i	100	i	i	i	i	i	i	i	i
Cc1ccc(C)c(OCCC(=O)N(C)CC(=O)Nc2c(C)cccc2C)c1	nt	nt	i	nt	nt	nt	nt	nt	nt	nt
CCN(CC)C(=O)COc1ccc(/C=N/NC(=O)c2cc(-c3ccccc3OC)nc3ccccc23)cc1OC	i	i	i	i	i	i	nt	nt	nt	nt
CSc1nc2ccc(NS(=O)(=O)c3ccc4c(c3)OCCO4)cc2s1	i	100	i	i	i	i	18.5%	i	i	i
SMILES	Kir21 block	ANO1 block	TMEM16A act	Rce1 inhib	CHT block	CHT PAM	TMEM16A reconf	TMEM16A Ca cntr	YFP-HEK293 quench	ClC-1 inh
CC1c2cc3c(cc2CCN1C(=O)c1ccc(Cl)cc1)OCCCO3 (configuration not stated)	i	25	i	i	i	i	i	i	i	i
Cc1nn(-c2nc(-c3ccco3)cc(C(F)(F)F)n2)c(C)c1Br	i	25	i	i	i	i	i	i	i	i
Clc1c(CSc2nc3ccccc3o2)nc2sccn12	i	i	i	i	i	i	nt	nt	nt	nt
CCCc1cc(C(=O)Cc2ccc(C(=O)OCC)o2)c(O)cc1O	i	100	i	i	i	i	66%	i	i	i
COc1ccc(-c2c(C(F)(F)F)[nH]n3c(=O)cc(-c4ccccc4)nc23)cc1	i	100	i	i	i	i	49%	i	i	i
C/C(=N\NC(=S)NCc1ccccc1)c1ccccc1	i	i	i	i	i	i	nt	nt	nt	nt
CC(=O)Nc1ccc(S(=O)(=O)N2CCN(CCCOc3ccccc3Cl)CC2)cc1	i	25	i	i	i	i	i	i	i	i
CC(=O)Nc1ccc(S(=O)(=O)N2CC3(C)CC2CC(C)(C)C3)cc1 (configuration not stated)	i	i	i	i	i	i	nt	nt	nt	nt
c1ccc(CN2CCN(c3nc(N4CCOCC4)c4ccccc4n3)CC2)cc1	i	i	i	i	i	i	nt	nt	nt	nt
Cc1ccccc1C(=O)NNC(=O)C1CC(=O)N(Cc2ccccc2)C1 (configuration not stated)	i	i	i	i	i	i	nt	nt	nt	nt
Cc1ccc(-n2cc(CNCCc3cscn3)c(-c3ccc(F)cc3)n2)cc1	i	i	i	i	i	i	nt	nt	nt	nt
O=C(CSc1nc2ccccc2o1)Nc1cc(C(F)(F)F)ccc1N1CCOCC1	i	i	i	i	i	i	nt	nt	nt	nt
COc1ccc(/C=C/c2cc(C(F)(F)F)on2)cc1	i	i	i	i	i	i	nt	nt	nt	nt
Cc1ccc(Nc2nc(-c3cccs3)cs2)nc1	i	100	i	i	i	i	i	i	i	i
O=C(CSc1nc2ccccc2o1)Nc1ccccc1N1CCCCCC1	i	25	i	i	i	i	i	i	i	i
Cc1ccc(C(=O)Nc2ccc(C)c(S(=O)(=O)Nc3ccccc3Cl)c2)s1	i	100	i	i	i	i	i	i	i	i
